Most compounds without a hit are left out; they make up all but 3.4% or so of the library.
PLCb3 inh: blocks human PLC-beta3 enzyme activity. Q01970. Purified PLC-beta3, fluorogenic substrate, fluorescence. inhibition, % at 12.2 µM. hit rate 0.18% among 370,000; in the data active = inhibition above about 11%;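 also: 0% = median of compound wells on plate and 100% = full blocker control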
HGIII-sPLA2 inh: Blocks human group III sPLA2 activity; inhibition, % at 12.2 µM; Q9NZ20; hit rate 0.56% among 370,000; QFRET BODIPY PC-A2 liposome hydrolysis, fluorescence;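 active = inhibition above mean plus 3 SD of compounds lying within the high and low control bounds, cut at about 19% in these data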;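 also: 0% = median of test compound wells and 100% = no enzyme DMSO wells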
ADAM10 inh: ADAM10 inhibition, QFRET primary screen | inhibition, % at 7 µM | AID 720582 | hit rate 0.62% among 370,000 | recombinant ADAM10, EDANS/DABCYL FRET peptide cleavage, 3 h | O14672;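 active = inhibition above a per-campaign cutoff equal to the mean of compounds falling between control-based bounds plus 3 SD, cut at about 20% in these data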;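 also: 0% = DMSO wells while the 100% control is not disclosed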
KLK7 zymogen act: activators of human kallikrein-7 zymogen | hit rate 0.9% among 370,000 | purified proKLK7, EDANS-DABCYL substrate fluorescence; 100% is mature enzyme control, 0% vehicle | AID 652039 | P49862 | activation, % at 7 µM;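 active = activation above the mean of all tested compounds plus 3 SD, computed per campaign excluding outliers beyond control limits, cut at about 13% in these data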
PLCg1 inh: blocks human PLC-gamma1 enzyme activity; P19174; purified PLC-gamma1, fluorogenic substrate, fluorescence; inhibition, % at 12.2 µM; hit rate 0.84% among 370,000; AID 720700
ADAM17 inh: inhibits human ADAM17 | P78536 | hit rate 0.83% among 370,000 | recombinant ADAM17, EDANS/DABCYL FRET peptide cleavage | inhibition, % at 6.95 µM;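 active = inhibition above the mean of compounds lying between control limits plus 3 SD, set per campaign, cut at about 8.5% in these data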;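 also: 0% = DMSO-only wells as the low control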
ADAM10 counter: counter-screen for ADAM17 exosite inhibitors: inhibitors of human ADAM10; inhibition, % at 6.95 µM; shares compounds with ADAM17 inh; hit rate 47% among 2,900; recombinant ADAM10, EDANS/DABCYL FRET peptide cleavage, 3 h;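 active = mean inhibition over the triplicate runs exceeds the activity threshold set in the earlier primary screen, cut at about 20% in these data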;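 also: 0% = DMSO wells and 100% = marimastat wells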
ADAM17 confirm: confirmation of inhibitors of human ADAM17; shares compounds with ADAM17 inh; recombinant ADAM17, EDANS/DABCYL QFRET peptide cleavage; inhibition, % at 6.95 µM; hit rate 65% among 2,900; AID 743257;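 active = mean inhibition across replicates above the hit cutoff set in the primary screen, cut at about 8.5% in these data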;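 also: 0% = DMSO wells and 100% = marimastat wells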
PLCg1 ctr: counter-screen for PLC-beta3 inhibitors: inhibitors of human PLC-gamma1; shares compounds with PLCg1 inh; purified PLC-gamma1, fluorogenic substrate, fluorescence; inhibition, % at 12.3 µM; hit rate 3.1% among 3,300; AID 743258
PLCbeta3 conf: confirmation of human PLC-beta3 inhibitors; shares compounds with PLCg1 inh; purified PLC-beta3, fluorogenic substrate fluorescence; inhibition, % at 12.3 µM; hit rate 1% among 3,300; in the data active = inhibition above about 11%
* = called active by the depositor; i = inactive; / = no result shown. Rule as the data show it, unless noted: active = inhibition above about 9.5%; inactive = the rest.

SMILES	PLCb3 inh	HGIII-sPLA2 inh	ADAM10 inh	KLK7 zymogen act	PLCg1 inh	ADAM17 inh	ADAM10 counter	ADAM17 confirm	PLCg1 ctr	PLCbeta3 conf
Cc1ccc(S(=O)(=O)N2C3CCCCC3O[C@H]2CC(=O)c2ccc(F)cc2)cc1 (some centres not stated)	-1.0	-2.1	13.5	1.4	11.0*	9.6*	9.5	6.1	-6.0	-4.1
O=C(Nc1nc2ncccn2c1-c1ccc(F)cc1)C1CC1	i	12.1	i	9.2	i	-173.3	/	/	/	/
CCN(CC)C(=O)CC[C@H]1CC[C@]2(CCCN(Cc3ccccc3)C2)O1	1.1	-0.1	2.2	-0.2	-0.6	-0.4	/	/	/	/
CN(C)S(=O)(=O)c1ccc(NC(=O)COC(=O)CC2CC3CCC2C3)cc1 (configuration not stated)	3.3	-16.8	13.5	1.2	9.8*	8.6*	20.1*	13.5*	-7.2	-3.2
CCOC(=O)CC[C@@H]1CC[C@]2(CCCN(S(=O)(=O)C3CCCCC3)C2)O1	3.3	2.5	2.9	0.7	2.5	0.7	/	/	/	/
O=C(OC12CCCN(C1)/C(=C/c1cccnc1)C2)c1ccc(F)cc1 (configuration not stated)	3.8	-1.8	-3.8	-0.1	1.9	-3.4	/	/	/	/
COc1ccccc1NC(=O)COc1ccc(-c2nn(C)c(=O)c3ccccc23)cc1	-11.7	6.5	6.6	-0.5	-1.5	-4.4	/	/	/	/
Cc1nc2ccc(S(=O)(=O)NCC(=O)NCc3ccc4c(c3)OCO4)cc2s1	12.4*	8.8	3.6	-0.5	5.3	11.0*	18.3	14.5*	-8.3	-3.5
C=CCn1c(SCC(=O)Nc2ccccc2-c2ccccc2)nnc1-c1ccc(Cl)cc1	-7.4	-10.6	16.3	0.6	10.2*	9.3*	21.6*	14.5*	-7.0	-4.1
O=C(Nc1ccccc1)Nc1cccc(Cl)c1Cl	9.8	-14.0	14.8	0.5	15.9*	11.8*	12.8	8.2	-4.8	-2.5
c1ccc2cc3[nH]c(CNc4nc(N5CCOCC5)nc5c4ncn5-c4ccsc4)nc3cc2c1	-23.9	-22.4	9.4	/	-16.7	6.0	/	/	/	/
CCOC(=O)Cc1csc(NC(=O)COc2ccccc2)n1	6.4	2.5	11.0	-0.3	11.4*	10.0*	-8.5	-0.5	-4.3	-0.3
N#Cc1ccc(CSc2nnc(-c3ccncc3)n2CCc2ccccc2)cc1	-3.1	8.0	-3.8	-0.5	-3.0	-3.0	/	/	/	/
C=CC[C@H](CC(=O)NCCO)C(=O)N[C@@H](COC(=O)[C@H](CC=C)CC(=O)OC(C)(C)C)Cc1c[nH]c2ccccc12	1.8	-57.1	1.6	0.2	1.3	-1.8	/	/	/	/
CC(C)C(C(=O)NCc1ccco1)N(C(=O)CNS(=O)(=O)c1ccccc1)C1CCCC1 (configuration not stated)	12.5*	-14.6	7.9	0.8	3.0	10.1*	-0.2	3.3	-0.8	3.6
O=S1(=O)CCN(Cc2ccc(Cl)cc2)CC1	10.3	8.6	12.6	0.1	14.2*	9.2*	-8.3	1.0	-7.9	-3.2
O=c1[nH]c2cc(Br)c(Br)nc2[nH]1	-1.3	-2.9	-6.8	0.2	-2.1	-0.2	/	/	/	/
O=C(NCCOc1ccccc1F)c1cc(F)c(F)cc1Cl	-0.8	4.8	0.3	-0.5	-1.7	0.7	/	/	/	/
CCCC1(CCC)NC(=O)N(CC(=O)Nc2ccc(Cl)c(S(=O)(=O)N3CCOCC3)c2)C1=O	4.1	-31.5	16.1	0.1	10.7*	15.4*	2.8	1.6	2.8	0.1

Source: PubChem
